Many of the other results were omitted from the sample, so the strongest signals are more common in it than they were.
Experiments:
Assay in all cases: glycan array binding signal (z-score within array); higher = stronger binding
Settings in all cases: glycan notation: IUPAC condensed, linker removed
[1] = molecular target: Neu5Ac(a2-3)Gal(b1-3)[Neu5Ac(a2-6)]GalNAc
Procedure, shortened: (§1)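 Glycan array binding is given as a within-array Z-score, which can be read as non-binding when negative. The arrays, 3228 of them, came from the Consortium for Functional Glycomics database and were retained only where the protein sequence was available. Z-scores were averaged across arrays of the same protein sequence at different concentrations or buffers and across linkers.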

[2] = molecular target: Neu5Ac(a2-3)Gal(b1-4)GlcNAc(b1-2)Man(a1-3)[Neu5Ac(a2-3)Gal(b1-4)GlcNAc(b1-2)Man(a1-6)]Man(b1-4)GlcNAc(b1-4)GlcNAc
Procedure, shortened: as §1

[3] = molecular target: Neu5Ac(a2-3)Gal(b1-4)GlcNAc(b1-3)Gal
Procedure, shortened: as §1

[4] = molecular target: Neu5Ac(a2-3)Gal(b1-4)[Fuc(a1-3)]GlcNAc
Procedure, shortened: as §1

[5] = molecular target: Neu5Ac(a2-3)Gal(b1-4)[Fuc(a1-3)]GlcNAc(b1-3)Gal(b1-4)[Fuc(a1-3)]GlcNAc(b1-3)Gal(b1-4)[Fuc(a1-3)]GlcNAc
Procedure, shortened: as §1

[6] = molecular target: Neu5Ac(a2-6)Gal(b1-4)GlcNAc(b1-2)Man(a1-3)[GlcNAc(b1-2)Man(a1-6)]Man(b1-4)GlcNAc(b1-4)GlcNAc
Procedure, shortened: as §1

[7] = molecular target: Neu5Ac(a2-6)Gal(b1-4)GlcNAc(b1-2)Man(a1-3)[Neu5Ac(a2-3)Gal(b1-4)GlcNAc(b1-2)Man(a1-6)]Man(b1-4)GlcNAc(b1-4)GlcNAc
Procedure, shortened: as §1

[8] = molecular target: Neu5Ac(a2-6)Gal(b1-4)GlcNAc(b1-2)Man(a1-6)[GlcNAc(b1-2)Man(a1-3)]Man(b1-4)GlcNAc(b1-4)GlcNAc
Procedure, shortened: as §1

[9] = molecular target: Neu5Ac(a2-6)Gal(b1-4)GlcNAc(b1-2)[Neu5Ac(a2-6)Gal(b1-4)GlcNAc(b1-4)]Man(a1-3)[GlcNAc(b1-4)][Neu5Ac(a2-6)Gal(b1-4)GlcNAc(b1-2)[Neu5Ac(a2-6)Gal(b1-4)GlcNAc(b1-6)]Man(a1-6)]Man(b1-4)GlcNAc(b1-4)GlcNAc
Procedure, shortened: as §1

[10] = molecular target: Neu5Ac(a2-6)Gal(b1-4)GlcNAc(b1-2)[Neu5Ac(a2-6)Gal(b1-4)GlcNAc(b1-6)]Man(a1-6)[Neu5Ac(a2-6)Gal(b1-4)GlcNAc(b1-2)Man(a1-3)][GlcNAc(b1-4)]Man(b1-4)GlcNAc(b1-4)GlcNAc
Procedure, shortened: as §1

[11] = molecular target: Neu5Ac(a2-6)Gal(b1-4)GlcNAc(b1-3)Gal(b1-4)[Fuc(a1-3)]GlcNAc(b1-3)Gal(b1-4)[Fuc(a1-3)]GlcNAc
Procedure, shortened: as §1

[12] = molecular target: Neu5Ac(a2-6)Gal(b1-4)GlcNAc(b1-6)GalNAc
Procedure, shortened: as §1

[13] = molecular target: Neu5Ac(a2-6)Gal(b1-4)GlcNAc(b1-6)[Gal(b1-3)GlcNAc(b1-3)]Gal(b1-4)Glc
Procedure, shortened: as §1

[14] = molecular target: Neu5Gc(a2-8)Neu5Ac(a2-3)Gal(b1-4)GlcNAc
Procedure, shortened: as §1

B1: Endo180d1-D4 (Homo sapiens), Q9UBG0 (protein)
chain: MGPGRPAPAPWPRHLLRCVLLLGCLHLGRPGAPGDAALPEPNVFLIFSHGLQGCLEAQGGQVRVTPACNTSLPAQRWKWVSRNRLFNLGTMQCLGTGWPGTNTTASLGMYECDREALNLRWHCRTLGDQLSLLLGARTSNISKPGTLERGDQTRSGQWRIYGSEEDLCALPYHEVYTIQGNSHGKPCTIPFKYDNQWFHGCTSTGREDGHLWCATTQDYGKDERWGFCPIKSNDCETFWDKDQLTDSCYQFNFQSTLSWREAWASCEQQGADLLSITEIHEQTYINGLLTGYSSTLWIGLNDLDTSGGWQWSDNSPLKYLNWESDQPDNPSEENCGVIRTESSGGWQNRDCSIALPYVCKKKPNATAEPTPPDRWANVKVECEPSWQPFQGHCYRLQAEKRSWQESKKACLRGGGDLVSIHSMAELEFITKQIKQEVEELWIGLNDLKLQMNFEWSDGSLVSFTHWHPFEPNNFRDSLEDCVTIWGPEGRWNDSPCNQSLPSICKKAGQLSQGAAEEDHGCRKGWTWHSPSCYWLGEDQVTYSEARRLCTDHGSQLVTITNRFEQAFVSSLIYNWEGEYFWTALQDLNSTGSFFWLSGDEVMYTHWNRDQPGYSRGGCVALATGSAMGLWEVKNCTSFRARYICRQSLGTPVTPELPGPDPTPSLTGSCPQGWASDTKLRYCYKVFSSERLQDKKSWVQAQGACQELGAQLLSLASYEEEHFVANMLNKIFGESEPEIHEQHWFWIGLNRRDPRGGQSWRWSDGVGFSYHNFDRSRHDDDDIRGCAVLDLASLQWVAMQCDTQLDWICKIPRGTDVREPDDSPQGRREWLRFQEAEYKFFEHHSTWAQAQRICTWFQAELTSVHSQAELDFLSHNLQKFSRAQEQHWWIGLHTSESDGRFRWTDGSIINFISWAPGKPRPVGKDKKCVYMTASREDWGDQRCLTALPYICKRSNVTKETQPPDLPTTALGGCPSDWIQFLNKCFQVQGQEPQSRVKWSEAQFSCEQQEAQLVTITNPLEQAFITASLPNVTFDLWIGLHASQRDFQWVEQEPLMYANWAPGEPSGPSPAPSGNKPTSCAVVLHSPSAHFTGRWDDRSCTEETHGFICQKGTDPSLSPSPAALPPAPGTELSYLNGTFRLLQKPLRWHDALLLCESHNASLAYVPDPYTQAFLTQAARGLRTPLWIGLAGEEGSRRYSWVSEEPLNYVGWQDGEPQQPGGCTYVDVDGAWRTTSCDTKLQGAVCGVSSGPPPPRRISYHGSCPQGLADSAWIPFREHCYSFHMELLLGHKEARQRCQRAGGAVLSILDEMENVFVWEHLQSYEGQSRGAWLGMNFNPKGGTLVWQDNTAVNYSNWGPPGLGPSMLSHNSCYWIQSNSGLWRPGACTNITMGVVCKLPRAEQSSFSPSALPENPAALVVVLMAVLLLLALLTAALILYRRRQSIERGAFEGARYSRSSSSPTEATEKNILVSDMEMNEQQE
[1]
  glycan array binding signal (z-score): -0.517
[2]
  glycan array binding signal (z-score): -0.688
[3]
  glycan array binding signal (z-score): 0.249
[4]
  glycan array binding signal (z-score): -0.083
[5]
  glycan array binding signal (z-score): -0.132
[6]
  glycan array binding signal (z-score): 3.38
[7]
  glycan array binding signal (z-score): 0.363
[8]
  glycan array binding signal (z-score): -0.485
[9]
  glycan array binding signal (z-score): -0.277
[10]
  glycan array binding signal (z-score): 2.92
[11]
  glycan array binding signal (z-score): 2.78
[12]
  glycan array binding signal (z-score): 0.474
[13]
  glycan array binding signal (z-score): -0.046
[14]
  glycan array binding signal (z-score): -0.032

From the supplement of paper PMC8728848
